In PubChem BioAssay (NCI) one finds growth data, which are given here for twelve compounds.

About 83,000 compounds went through this panel and 20% of them were active in at least one assay; those are over-represented in the sample as a whole.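 Interpretation: 100, growth as untreated; towards 0, rising growth inhibition; 0, no net growth; 0 to -100, cell death. Compounds scoring below 10 were considered active.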 Values without a mark were called inactive. Calls of active or inactive are those of the source.

Among the test systems are HCT-15 colon; HT29 colon; SNB-19 CNS; U251 CNS; PC-3 prostate; SK-MEL-5 melanoma; UACC-62 melanoma; LOX IMVI melanoma; SK-MEL-28 melanoma; SK-MEL-2 melanoma; EKVX NSCLC; SN12C renal; UO-31 renal; TK-10 renal; ACHN renal; CAKI-1 renal; A498 renal; CCRF-CEM leukemia; MOLT-4 leukemia; SNB-75 CNS.
Experiment in all cases: NCI-60 one-dose screen, 48 h (100 = growth as untreated, 0 = no growth, -100 = all killed)
Settings in all cases: 10 µM unless noted

On to `CCOc1ccc(/C=C/C(=O)c2cccc(OCCCOc3cccc(C(=O)/C=C/c4ccc(OCC)cc4)c3)c2)cc1`, for which the growth is 75.9% with HCT-15 colon; 94.2% in the experiment with HT29 colon; 92.1% with SNB-19 CNS; 103% in the experiment on U251 CNS; 75.2% with PC-3 prostate; 75.2% in the experiment on SK-MEL-5 melanoma. For the same compound, the growth is 57.9% in the experiment with UACC-62 melanoma; 83.5% in the experiment with LOX IMVI melanoma; 87.1% in the experiment on SK-MEL-28 melanoma; 106% in the experiment with SK-MEL-2 melanoma; 76.9% in the experiment on EKVX NSCLC; 79.5% in the experiment on SN12C renal. Besides, the growth is 73.4% in the experiment with UO-31 renal; 120% in the experiment with TK-10 renal; 79.4% in the experiment with ACHN renal; 78% in the experiment with CAKI-1 renal; 73.4% in the experiment with A498 renal; 67.9% in the experiment with CCRF-CEM leukemia. Moreover, the growth in the experiment on MOLT-4 leukemia is 73.5%.
Consider `CC/C(=C(/c1ccc(O)cc1)c1ccc(OCCN2CCCCC2)cc1)c1ccc(OC)cc1`, for which the growth in the experiment with HCT-15 colon was 20.1%; in the experiment on HT29 colon it was 4.3% (active); in the experiment on SNB-75 CNS it was 74.1%; in the experiment with U251 CNS it was 8.72% (active); with PC-3 prostate it was 79.4%; in the experiment on SK-MEL-5 melanoma, 88.6%. Further, the growth was -40% (active) with LOX IMVI melanoma; 60.3% in the experiment on SK-MEL-28 melanoma; 97.4% with SK-MEL-2 melanoma; 87% in the experiment on EKVX NSCLC; 91.1% in the experiment on SN12C renal; 70% in the experiment with UO-31 renal. The growth is 86.6% in the experiment on TK-10 renal; 91.3% in the experiment on ACHN renal; 91.2% with CAKI-1 renal; 83.2% in the experiment with A498 renal; 42.1% in the experiment on CCRF-CEM leukemia; 23% in the experiment on MOLT-4 leukemia.
Consider `C(=C(\C1=NCCN1)n1ccc2ccccc21)/c1ccccc1`, for which the growth in the experiment on HCT-15 colon is 99.6%; with HT29 colon it was 103%; in the experiment with SNB-19 CNS, 99.9%; in the experiment with U251 CNS, 94.6%; with PC-3 prostate, 95.5%; in the experiment with SK-MEL-5 melanoma, 98.3%. Also, the growth was 93.3% in the experiment on LOX IMVI melanoma; 106% in the experiment with SK-MEL-28 melanoma; 106% in the experiment on SK-MEL-2 melanoma; 92.8% in the experiment on EKVX NSCLC; 98.3% in the experiment with SN12C renal; 62.4% in the experiment on UO-31 renal. The growth was 89.2% with TK-10 renal; 95.9% with ACHN renal; 80.7% in the experiment on CAKI-1 renal; 102% in the experiment with A498 renal; 100% with CCRF-CEM leukemia; 97.8% in the experiment on MOLT-4 leukemia.
`COc1ccc(C(=O)/C=C/c2ccccc2)cc1S(N)(=O)=O`: the growth is 44.1% in the experiment on HCT-15 colon; 63.6% in the experiment with HT29 colon; 26.2% with U251 CNS; 74% with PC-3 prostate; 88.2% in the experiment with SK-MEL-5 melanoma; 79.2% in the experiment with UACC-62 melanoma. Further, the growth with LOX IMVI melanoma is 42%; in the experiment on SK-MEL-28 melanoma it was 107%; in the experiment with SK-MEL-2 melanoma, 89.8%; with EKVX NSCLC, 95.6%; with SN12C renal it was 44.9%; with UO-31 renal, 54.7%. The growth with TK-10 renal is 66.8%; in the experiment on ACHN renal, 74.9%; in the experiment with CAKI-1 renal, 82.3%; with A498 renal, 85.3%; in the experiment on CCRF-CEM leukemia, 57.8%; in the experiment with MOLT-4 leukemia, 57.5%.
`COc1cc2c(c(OC)c1OC)C(=O)CC(c1cccc(C(=O)Nc3ccc(C#N)cc3)c1)O2` (stereo not drawn): the growth with HCT-15 colon is 63%; in the experiment with HT29 colon it was 86.4%; with SNB-19 CNS, 89.5%; in the experiment on U251 CNS it was 94.7%; with PC-3 prostate, 39.2%; in the experiment on SK-MEL-5 melanoma, 37.5%. For the same compound, the growth in the experiment with UACC-62 melanoma was 34.8%; in the experiment on LOX IMVI melanoma, 79.6%; in the experiment with SK-MEL-28 melanoma, 95.6%; in the experiment on SK-MEL-2 melanoma, 74.6%; in the experiment on EKVX NSCLC, 80.2%; with SN12C renal, 72.1%. The growth is 52% with UO-31 renal; 92.3% in the experiment on TK-10 renal; 79.4% in the experiment with ACHN renal; 71.6% in the experiment on CAKI-1 renal; 72.1% in the experiment on A498 renal; 25% in the experiment on CCRF-CEM leukemia. In addition, the growth in the experiment on MOLT-4 leukemia is 20%.
As for `OC1CSSC1Cn1cnc2c(Nc3ccc(OCc4cccc(F)c4)c(Cl)c3)ncnc21` (stereo not drawn), the growth with HCT-15 colon is -64% (active); with HT29 colon it was 3.96% (active); in the experiment on SNB-19 CNS it was -49.4% (active); with U251 CNS it was -26.3% (active); in the experiment with PC-3 prostate, -69.3% (active); in the experiment on SK-MEL-5 melanoma, -55.6% (active). Further, the growth in the experiment with UACC-62 melanoma was -68.9% (active); with LOX IMVI melanoma, -82.6% (active); in the experiment on SK-MEL-28 melanoma it was -9.14% (active); with SK-MEL-2 melanoma, -33.4% (active); with EKVX NSCLC, -71.9% (active); in the experiment with SN12C renal, 30.5%. Moreover, the growth with UO-31 renal is 11.9%; in the experiment with TK-10 renal it was -5.98% (active); in the experiment on ACHN renal, 15.6%; in the experiment on CAKI-1 renal, 19.6%; in the experiment on A498 renal, 69.6%; in the experiment with CCRF-CEM leukemia, -8.33% (active). In the experiment with MOLT-4 leukemia, the growth is -41.8% (active).
For the compound `N#Cc1c(-c2ccc(Cl)cc2)nc(NN=Cc2ccc[nH]2)nc1N1CCOCC1`, the growth with HCT-15 colon is 78.9%; in the experiment on HT29 colon, 66.2%; with SNB-19 CNS, 74.2%; with U251 CNS, 56.4%; with PC-3 prostate, 46.6%; in the experiment on SK-MEL-5 melanoma, 85.2%. Also, the growth is 87.8% in the experiment with LOX IMVI melanoma; 90.8% with SK-MEL-28 melanoma; 98.8% in the experiment with SK-MEL-2 melanoma; 66% in the experiment with EKVX NSCLC; 40.1% with SN12C renal; 14.8% in the experiment on UO-31 renal. The growth is 63.3% in the experiment with TK-10 renal; 82.5% in the experiment with ACHN renal; 63.2% with CAKI-1 renal; 20.8% in the experiment with CCRF-CEM leukemia; 17.4% in the experiment with MOLT-4 leukemia.
Regarding `CN(C)CCCn1c2c(c3cnccc3c1=O)C(=O)c1ccccc1-2`, the growth in the experiment on HCT-15 colon was -3.54% (active); with HT29 colon, -2.38% (active); in the experiment with SNB-19 CNS, 1.02% (active); in the experiment on U251 CNS, 0.151% (active); with PC-3 prostate, -5.36% (active); in the experiment on SK-MEL-5 melanoma, -75.8% (active). Moreover, the growth in the experiment on UACC-62 melanoma is -64.6% (active); in the experiment on LOX IMVI melanoma, -44.9% (active); in the experiment with SK-MEL-28 melanoma it was -28.1% (active); in the experiment with SK-MEL-2 melanoma, -13.5% (active); with EKVX NSCLC, 40.9%; in the experiment with SN12C renal, 1.1% (active). Also, the growth was -39% (active) in the experiment with UO-31 renal; 3.67% (active) in the experiment with TK-10 renal; -25.9% (active) in the experiment on ACHN renal; 1% (active) in the experiment with CAKI-1 renal; 25.8% with A498 renal; 9.81% (active) in the experiment with CCRF-CEM leukemia. The growth in the experiment with MOLT-4 leukemia is -2.22% (active).
`N#Cc1c(-c2ccccc2)nc2c(c(-c3ccccc3)nn2-c2ccccc2)c1-c1ccc(N2CCCCC2)cc1`: the growth was 107% with HCT-15 colon; 110% in the experiment on HT29 colon; 99.3% with SNB-19 CNS; 96.8% in the experiment with U251 CNS; 90.5% in the experiment with PC-3 prostate; 99.2% in the experiment on SK-MEL-5 melanoma. The growth is 92.8% in the experiment with UACC-62 melanoma; 96% with LOX IMVI melanoma; 106% with SK-MEL-28 melanoma; 110% in the experiment with SK-MEL-2 melanoma; 99.5% with EKVX NSCLC; 99.4% in the experiment with SN12C renal. Besides, the growth in the experiment with UO-31 renal is 84.9%; in the experiment with TK-10 renal it was 103%; in the experiment on ACHN renal it was 101%; in the experiment on CAKI-1 renal, 86.1%; in the experiment on A498 renal, 97.7%; with CCRF-CEM leukemia, 96.5%. The growth with MOLT-4 leukemia was 95.5%.
Consider `CC(=O)O[C@H]1CC[C@]2(C)[C@H]3CC=C4[C@@H]5CC(C)(C)CC[C@]5(C(=O)N5CCN(CCC#N)CC5)CC[C@@]4(C)[C@]3(C)CC[C@H]2C1(C)C`, for which the growth with HCT-15 colon is 20.3%; in the experiment on SNB-75 CNS, 53.8%; with SNB-19 CNS, 63.2%; in the experiment with U251 CNS it was 12.4%; in the experiment with PC-3 prostate, 19.5%; in the experiment with SK-MEL-5 melanoma, 7.89% (active). For the same compound, the growth was 38% in the experiment on UACC-62 melanoma; 20% in the experiment on LOX IMVI melanoma; 52.2% in the experiment with SK-MEL-28 melanoma; 68.7% in the experiment on SK-MEL-2 melanoma; 65.8% in the experiment on EKVX NSCLC; 53.4% with SN12C renal. The growth with UO-31 renal was 30.2%; in the experiment on TK-10 renal it was 54.1%; in the experiment on ACHN renal, 28.2%; with CAKI-1 renal, 35.1%; in the experiment on A498 renal it was 5.98% (active); with CCRF-CEM leukemia it was 27.5%. Moreover, the growth in the experiment on MOLT-4 leukemia is 19.7%.
With `O=S(=O)(Nc1cc(F)cc(F)c1)c1ccc(-c2cnc(C3CC3)o2)cc1`, the growth in the experiment with HCT-15 colon was 20%; with SNB-75 CNS, -3.36% (active); with SNB-19 CNS, 30%; in the experiment on U251 CNS, 33%; with PC-3 prostate, 48.1%; in the experiment on SK-MEL-5 melanoma, 29.4%. The growth is 33.7% with UACC-62 melanoma; 36.3% with LOX IMVI melanoma; 60.8% in the experiment on SK-MEL-28 melanoma; 39.9% with SK-MEL-2 melanoma; 52.5% in the experiment with EKVX NSCLC; 46.9% in the experiment with SN12C renal. In addition, the growth in the experiment on UO-31 renal was 50.1%; in the experiment with TK-10 renal it was 63.1%; with ACHN renal, 43.5%; in the experiment on CAKI-1 renal it was 32.7%; in the experiment with A498 renal it was 1.5% (active); with CCRF-CEM leukemia it was 32.2%. The growth with MOLT-4 leukemia was 39.1%.
As to `O=C(NCCCCO)c1cncnc1Nc1ccc2c(ccn2Cc2cccc(F)c2)c1`, the growth with HCT-15 colon was 85.1%; with SNB-75 CNS, 85%; in the experiment on SNB-19 CNS it was 85.1%; in the experiment with U251 CNS it was 94.7%; in the experiment with PC-3 prostate it was 86%; with SK-MEL-5 melanoma it was 95.2%. Also, the growth was 80.4% in the experiment with UACC-62 melanoma; 93.7% in the experiment with LOX IMVI melanoma; 100% in the experiment on SK-MEL-28 melanoma; 106% with SK-MEL-2 melanoma; 85.1% in the experiment with EKVX NSCLC; 87.7% in the experiment with SN12C renal. The growth in the experiment on UO-31 renal is 67%; with TK-10 renal it was 98.7%; in the experiment with ACHN renal, 86.3%; in the experiment on CAKI-1 renal, 79.8%; with A498 renal it was 69.5%; in the experiment with CCRF-CEM leukemia, 103%. Besides, the growth in the experiment on MOLT-4 leukemia is 88.3%.
